mcGAS lum = blocks mouse cGAS activity. Q8C6L5. recombinant cGAS, Kinase-Glo ATP depletion luminescence. inhibition, % at 12.5 µM. 160,000 compounds, 0.15% hits;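 also: 0% = negative control wells and 100% = reference inhibitor with no enzyme activity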
hcGAS inh = human cGAS inhibition. inhibition, % at 12.5 µM. AID 1259398. recombinant h-cGAS, ATP depletion, Kinase-Glo luminescence. Q8N884. 290,000 compounds, 0.081% hits;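 also: 0% = vehicle reaction and 100% = reaction without DNA for no activity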
Target sequence (Q8N884 whole entry, looked up): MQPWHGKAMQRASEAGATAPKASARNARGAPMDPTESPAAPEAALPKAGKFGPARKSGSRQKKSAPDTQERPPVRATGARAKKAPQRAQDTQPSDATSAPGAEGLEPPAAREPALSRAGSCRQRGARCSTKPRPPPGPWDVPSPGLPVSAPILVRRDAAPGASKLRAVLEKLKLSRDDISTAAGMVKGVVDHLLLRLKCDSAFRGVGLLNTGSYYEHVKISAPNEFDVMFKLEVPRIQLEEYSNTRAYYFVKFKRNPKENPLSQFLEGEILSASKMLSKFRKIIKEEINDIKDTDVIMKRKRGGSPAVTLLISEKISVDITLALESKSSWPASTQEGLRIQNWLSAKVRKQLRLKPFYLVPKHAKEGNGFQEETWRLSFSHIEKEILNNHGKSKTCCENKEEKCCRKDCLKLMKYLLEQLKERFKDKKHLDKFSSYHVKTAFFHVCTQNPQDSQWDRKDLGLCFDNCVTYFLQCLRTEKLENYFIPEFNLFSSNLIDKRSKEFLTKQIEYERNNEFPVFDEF
NPYLR7 ag = mosquito NPYLR7 agonism; HEK293T NPYLR7/Galpha15, GCaMP6s calcium fluorescence; 270,000 compounds, 0.15% hits; activation, % at 10 µM; in the data active = activation above about 40%;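 also: 0% = vehicle and 100% = reference agonist at the receptor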
* = called active by the depositor; · = not tested or not shown. The list is not random: actives were taken first. Their share in the collection is about 0.3%. Rule as the data show it, unless noted: active = inhibition above about 40%; inactive = the rest.

SMILES | mcGAS lum | hcGAS inh | NPYLR7 ag
Cc1oc(-c2ccccc2NS(=O)(=O)c2cccc(F)c2)nc1CNC(=O)CC(C)C | · | -5.5 | 5.3
O=C(c1ccc2c(c1)OCO2)N1CCC(n2cnc3ccccc32)CC1 | -6.8 | -3.9 | 4.0
CCCCCCCCCCCCOS(=O)(=O)O | · | -2.6 | -20.6
CN1C(=S)N(C2CCCCC2)C(=O)/C1=C\c1ccc2c(c1)OCO2 | -8.3 | -3.0 | 45.8*
O=C(/C=C/c1ccccc1)c1ccc(O)cc1O | 85.0* | 5.9 | 16.9
CC(C)S(=O)(=O)Oc1ccc(CN(C(=O)c2cccc(F)c2)C2CC2)cc1 | -4.4 | -11.1 | 23.7
CC1C(=O)c2cccc3c(=O)n(-c4ccccc4)c(O)c(c23)C1=O (stereo not drawn) | · | 4.4 | 82.9*
Fc1ccc(C2CC(c3cccs3)=Nc3nnnn32)cc1 (stereo not drawn) | -1.2 | -3.1 | 45.5
O=C(Nc1cccc(-c2ccc3c(c2)OCCO3)n1)c1cn[nH]n1 | · | 1.6 | 2.8
CC(=O)Nc1nc(COC(=O)c2[nH]c(C)c(C(=O)OC(C)C)c2C)cs1 | -8.3 | -3.6 | 45.6*
COCCCN(CC(=O)N(CCc1c[nH]c2ccccc12)Cc1ccc(Cl)c(Cl)c1)C(=O)c1ccc([N+](=O)[O-])cc1 | -4.8 | -1.9 | 21.6
COc1cc(C=C(C#N)C(N)=O)cc(OC)c1O | · | 8.8 | 24.2
COc1ccc2nc(/C=C/C(=O)c3ccc(O)cc3)ccc2c1 | 75.7* | -5.8 | -2.7
CC(C)N1CCC(=O)N(Cc2ccc(CN3C(=O)CCN(C(C)C)C3=O)cc2)C1=O | · | -5.4 | 12.4
CCCNC(=O)C1(C)CCCN(Cc2sc(C)nc2C)C1 (stereo not drawn) | · | -19.8 | 0.6
Cc1ccc(Nc2nc(NCc3ccc4c(c3)OCO4)nc3nccnc23)cc1 | · | 0.4 | 1.8
Cc1ccc(/C=C2\SC(=S)N(CCC(=O)O)C2=O)cc1 | -1.3 | 3.7 | -3.4
COc1ccccc1CCNC(=O)c1ccc(Cn2c(C)nc3ccccc32)o1 | · | -2.8 | 64.2*
CCC(C)n1cc(/C=C2/C(=O)NC(=O)N(c3ccc4c(c3)OCO4)C2=O)c2ccccc21 (stereo not drawn) | · | -0.1 | 51.5*
COC(=O)n1c(=S)oc2cc(Cl)ccc21 | 40.2* | 5.7 | 10.1
COC(=O)C1CCN(c2ncnc3[nH]ncc23)CC1 | · | -7.2 | 10.1
O=c1oc(-c2ccccc2Br)nc2ccccc12 | -4.8 | -1.5 | 18.8
Cc1nc2ccc(N)cc2s1 | 0.9 | 5.0 | 1.4
CCN1CCN(c2ccc(C(=O)C=Cc3ccc(O)c(OC)c3)cc2F)CC1 | · | -8.0 | 92.9*
CNC(=O)c1cnc(/C=C/c2cc(OC)c3c(c2)OCCO3)s1 | · | 2.6 | -7.2
SMILES | mcGAS lum | hcGAS inh | NPYLR7 ag
CC(=O)Cn1c(COC(=O)c2ccco2)nc2ccccc2c1=O | -12.4 | -4.2 | -7.8
COCc1cc(C)nc(OCC(=O)N/N=C\c2cc(Br)cc(I)c2O)c1C#N | 0.7 | -1.5 | -0.4
Fc1ccc(-c2nc(CSc3nnnn3C3CC3)cs2)cc1 | · | -3.2 | 0.8
CCOc1cc(/C=C2\C(=N)N3N=CSC3=NC2=O)cc(Br)c1OC(=O)c1ccccc1 | · | 2.4 | 73.6*
Cc1nc(-n2nc(C3CC3)cc2NC(=O)COc2ccc(Cl)cc2Cl)[nH]c(=O)c1C | · | 2.1 | 11.6
CS(=O)(=O)/C(C#N)=C/c1cnc2ccc(Br)cn12 | -7.2 | 88.5* | 0.7
CCCOc1ccc(C=O)c(O)c1 | · | 1.5 | 0.9
CC(C)c1cc(C(C)C)n(C2CCN(C(=O)CC3C=CCC3)CC2)n1 (stereo not drawn) | -6.8 | -2.8 | 26.5
Cc1cc(O)c(CN2CCN(C)CC2)c2c1C(=O)/C(=C/c1cccs1)O2 | -6.0 | -1.9 | 49.3*
COc1ccc(C(=O)N(Cc2ccccc2)C2CCC(NC(=O)C3CCN(C(=O)c4ccc(Cl)cc4)CC3)CC2)cc1 (stereo not drawn) | -8.1 | -5.6 | 3.0
COc1cccc(C(=O)Oc2ccc3c(c2)O/C(=C\c2ccc(C)o2)C3=O)c1 | -0.6 | -0.1 | -5.6
CCOC(=O)c1ccccc1N1C(=O)/C(=C\c2ccncc2)N(C)C1=S | -3.3 | -6.3 | -3.7
Cc1cccc(OCC2c3ccsc3CCN2C(=O)CNCc2ccco2)c1 (stereo not drawn) | · | -2.1 | -0.7
O=[N+]([O-])c1cccc(C(Nc2nc3c(s2)CCCC3)c2ccc3cccnc3c2O)c1 (stereo not drawn) | 2.0 | 41.9* | -2.4
Cc1cc(C)n(CC(C)NCC(=O)NC(C)C)n1 (stereo not drawn) | -10.8 | -3.7 | 4.3
CC(C)(C)c1cnc(CSc2cnc(NC(=O)C3CCNCC3)s2)o1 | -10.6 | -4.0 | 60.1*
CCOC(=O)c1ccc2c(c1)nc(SCc1cc3c(cc1Cl)OCO3)n2Cc1ccccn1 | -6.0 | -1.9 | 11.1
Cc1cc(C)nc(SCc2cc(=O)c(OC(=O)Cc3ccc([N+](=O)[O-])cc3)co2)n1 | 8.9 | -5.8 | -11.3
COc1cccc(CNC(=O)c2ccc(-c3cc(-c4cccc(C(F)(F)F)c4)n[nH]3)cc2)c1 | 103.8* | -0.6 | -6.7
COc1ccc(N2C(=O)/C(=C\c3ccc[nH]3)N(C)C2=S)c([N+](=O)[O-])c1 | -8.3 | -3.8 | 45.6*
Cc1ccc(C2CC(c3ccc(C)c(C)c3)=Nc3ncnn32)cc1 (stereo not drawn) | · | -7.0 | 5.5
CCOc1ccc2nc(S(=O)(=O)NC(=O)C3(C)CCN3C(=O)Cc3cccs3)sc2c1 (stereo not drawn) | · | 0.9 | 2.6
COC(=O)c1ccc2c(c1)CCN2C(=O)c1c(C)noc1C | · | -6.9 | -2.8
COc1ccc(NC(=O)CCN(Cc2ccccc2)c2nc(-c3ccco3)nc3ccccc23)cc1 | -5.4 | -6.6 | 21.5
O=C1/C(=C/c2cc3cc(Br)ccc3o2)Oc2c1ccc(O)c2CN1CCCC1 | -7.7 | -7.7 | 20.1
SMILES | mcGAS lum | hcGAS inh | NPYLR7 ag
CCc1ccc(CN(C)C(=O)c2ccc(-c3ccn[nH]3)cc2)nc1 | · | -1.9 | -1.7
CN1CCN(c2cc(Cl)nc(SCc3ccc(C(=O)NCCN4CCCC4)cc3)n2)CC1 | 8.0 | 68.8* | 11.8
CCN(CC)Cc1cnc2c(C(=O)NCc3ccc4c(c3)OCO4)cnn2c1 | -14.2 | -4.3 | 0.7
O=C(O)c1ccc(C2Nc3c(F)cc(F)cc3C3C=CCC32)cc1 (stereo not drawn) | · | 5.8 | 18.1
CCOC(=O)c1c(-c2ccccc2)csc1N=Cc1nc(-c2ccco2)oc1O | -8.2 | -7.8 | 141.0*
CCOc1cc(C=O)c(O)c(C=O)c1 | · | 15.3 | 826.7*
CN[C@@H]1C(OC2[C@H](O[C@H]3[C@H](O)[C@@H](O)[C@H](N=C(N)N)[C@@H](O)[C@@H]3N=C(N)N)OC(C)[C@]2(O)CO)OC(CO)C(O)C1O (stereo partly drawn) | · | -3.7 | -4.6
COC(=O)C1=C(C)NC(C)=C(C(=O)OCC(C)C)C1c1ccccc1[N+](=O)[O-] (stereo not drawn) | 58.0* | 4.6 | -6.2
Cc1cc([N+](=O)[O-])ccc1N1C(=O)/C(=C\c2ccncc2)N(C)C1=S | 13.1 | -6.0 | 20.2
CC(CNC1CCCCC1)([N+](=O)[O-])[N+](=O)[O-] | · | -1.8 | 1.7
Cc1ccc(N2C(=O)CSC23CCN(C(=O)NC(C)(C)C)CC3)cc1 | · | -0.4 | 6.3
Cc1cc(O)c(C=O)c2c1C(=O)Oc1c(COC(=O)/C=C/C(=O)O)c(O)c(C(=O)O)c(C)c1O2 | 67.1* | 68.6* | ·
O=C(O)C1Nc2cc(Cl)cc(Cl)c2C2C=CCC12 (stereo not drawn) | 61.9* | 7.1 | 1.5
CCS(=O)(=O)c1ccc(S(=O)(=O)NC2(c3ccc(F)cc3)CCC2)cc1 | · | -7.1 | 3.3

Screens: PubChem BioAssay, Fisher Drug Discovery Resource Center
